# Data as given in PubChem BioAssay AID709 (SRMLSC, 2007).
# Out of some 65,000 compounds screened, about 3,600 (5.5%) were called active.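 The calls were made as follows: active = at 10 µM, mean starting fluorescence two-fold or more over control wells; inactive = the rest.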 The entries come from a sample that favours actives as a whole.
# Test: intrinsic fluorescence of library compounds, ex339/em460 – biochemical, MLSMR library, data from DPM-DC assay, artefact control, profiling panel (AID 709);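 also: signal is the first read of a kinetic run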
# Conditions: compound autofluorescence, ex339/em460 nm, NADH buffer; at 10 µM; stronger effect = higher value; 1 = no-compound wells, NADH background
row,Compound,fluorescence fold increase
1,COc1ccc(CN2CC(C(=O)NCCN3CCN(c4ccccc4F)CC3)CC2=O)cc1 (stereo not given),1.08 (inactive)
2,COc1ccccc1N1CCN(Cc2ccc(OC)c3ccccc23)CC1,1.12 (inactive)
3,CCOC(=O)c1cc(NC(=O)c2cccnc2)cc(C(=O)OCC)c1,1.12 (inactive)
4,Cn1c(=O)oc2cc(S(=O)(=O)N3CCC(C(=O)Nc4ccc(OC(F)(F)F)cc4)CC3)ccc21,0.99 (inactive)
5,O=S(=O)(NCc1ccc2c(c1)OCO2)c1cccc2nsnc12,1.04 (inactive)
6,COc1cc2c(cc1NC(=O)CN1CCN(S(=O)(=O)c3ccc(F)cc3)CC1)oc1ccccc12,2.72 (active)
7,O=C(NCc1ccccn1)c1cnc2sccn2c1=O,2.7 (active)
8,CC(C)C[C@H](NC(=O)[C@@H]1O[C@H]1C(=O)O)C(=O)NCCCCN=C(N)N,1.01 (inactive)
9,CCCCC(=O)Nc1ccc(C(=O)NCCCn2ccnc2)cc1,1.13 (inactive)
10,Cc1ccc2oc(=O)c3cnn(CC(=O)N4CCN(c5ccccn5)CC4)c3c2c1,1.1 (inactive)
11,Clc1ccc(Cc2nn3c(-c4ccncc4)nnc3s2)cc1,1 (inactive)
12,CCCOC(=O)c1cc2ccccc2oc1=O,1.51 (inactive)
13,O=C(NCc1ccco1)c1cnn2c(C(F)(F)F)cc(-c3ccco3)nc12,1.6 (inactive)
14,CCOc1ccc(NC(=O)CCS(=O)(=O)c2cccc3nsnc23)cc1,1.08 (inactive)
15,Cc1ccc2cc(C#N)c(SCC(=O)NCC3CCCO3)nc2c1C (stereo not given),1.14 (inactive)
16,COc1ccc2c(c1)CCc1c(C(=O)N3CCCC3)noc1-2,1.1 (inactive)
17,Cc1ccc(Cn2c(C)nc3c(c2=O)c2nc4ccccc4nc2n3Cc2ccco2)cc1,2.34 (active)
18,COc1ccc(CCNC(=O)C2CCN(c3nn4c(=O)cc(C)nc4s3)CC2)cc1OC,1.05 (inactive)
19,O=c1[nH]c(-c2cccs2)nc2ccccc12,1.17 (inactive)
20,CCOC(=O)c1cnc2sccn2c1=O,3.33 (active)
21,CC(C)CNC(=O)C1CCCN(S(=O)(=O)c2ccc(-n3cnnn3)cc2)C1 (stereo not given),1.07 (inactive)
22,CCCC(C(=O)NCc1ccco1)N(C(=O)CNS(=O)(=O)c1ccccc1)C1CCCC1 (stereo not given),1 (inactive)

row,Compound,fluorescence fold increase
1,CCn1ncc(C2=NOC(C(=O)N3CCN(c4ccccc4)CC3)C2)c1C (stereo not given),1.14 (inactive)
2,COc1ccc(S(=O)(=O)N(CCCN2CCCC2=O)Cc2cc3c(C)ccc(C)c3[nH]c2=O)cc1,1.97 (inactive)
3,COc1ccc(OC)c(CNC(=O)CCc2nc(-c3cccs3)no2)c1,1.09 (inactive)
4,COc1ccc(C(=O)NCCc2ccc(S(N)(=O)=O)cc2)cc1OC,1.15 (inactive)
5,Cc1ccsc1-c1nc(CSCC(=O)NCCN2CCCC2)c(C)o1,2.22 (active)
6,CC(C)Cc1nc(N2CCOCC2)c(C#N)c2c1CCC2,1.97 (inactive)
7,COc1ccc(-n2c(SC)nc(O)cc2=O)cc1,1.1 (inactive)
8,CCOc1cc(C2C(C(=O)OC)=CN(C3CCCC3)C=C2C(=O)OC)cc(Br)c1O,2.88 (active)
9,COc1ccc(-c2ccnc(SCC(=O)N3CCOCC3)n2)cc1,1.54 (inactive)
10,COc1ccc(-c2cc3ccc(OCc4nn[nH]n4)cc3oc2=O)cc1,3.01 (active)
11,CCN(CC)c1ccc2oc(=O)c(C)nc2c1,0.59 (inactive)
12,CCOc1ccccc1NC(=O)c1cc(S(=O)(=O)N2CCC3(CC2)OCCO3)ccc1F,1.05 (inactive)
13,CCc1ccc(CCC(=O)Nc2ccc(S(N)(=O)=O)cc2)o1,1.08 (inactive)
14,CCOC(=O)C1CCN(C(=O)c2oc3ccc(S(=O)(=O)N4CCCCCC4)cc3c2C)CC1,1.08 (inactive)
15,Cc1c(C(=O)OCc2cc(=O)n3cc(Br)ccc3n2)oc2ccccc12,1.07 (inactive)
16,COc1cc(OC)cc(C(=O)Nc2ncc3c(n2)CC(C)(C)CC3=O)c1,1.1 (inactive)
17,N#Cc1nc(COc2ccc(Cl)cc2)oc1N1CCCC1,1.02 (inactive)
18,COC(=O)COc1ccc(S(=O)(=O)Nc2ccc(NC(C)=O)cc2)cc1,1.1 (inactive)
19,COc1ccc2oc(=O)c(C(=O)O)cc2c1,3.98 (active)
20,COCCn1nnnc1C(c1cc2ccc(OC)cc2[nH]c1=O)N1CCc2ccccc2C1 (stereo not given),1.12 (inactive)
21,Cc1ccc2c(c1)c1ncn(CCC3=CCCCC3)c(=O)c1n2C,2.08 (active)
22,COc1ccc(CCN(Cc2cc3cccc(C)c3[nH]c2=O)C(=O)N2CCCC2)cc1OC,1.08 (inactive)

row,Compound,fluorescence fold increase
1,COc1cccc(-c2nnc(NC(=O)c3ccc(S(=O)(=O)N(CC(C)C)CC(C)C)cc3)o2)c1,3.77 (active)
2,COc1ccc(C2CC(c3ccc(C)cc3)Nc3ncnn32)cc1 (stereo not given),1.03 (inactive)
3,O=C1CCCN1CCCNc1ncnc2c1[nH]c1ccccc12,2.27 (active)
4,COc1cc(OC)cc(C(=O)Nc2ccc(-c3nc4ccccc4o3)c(O)c2)c1,2.11 (active)
5,Cc1ccc(OCCCC(=O)N2CCOCC2)c(C)c1,1.13 (inactive)
6,Cc1cc2nc(-c3ccc(NC(=O)c4cccnc4)cc3)oc2cc1C,2.26 (active)
7,CC(C)OCCCNc1ncnc2c1[nH]c1ccc(F)cc12,3.76 (active)
8,CCCC(=O)N1c2ccccc2NC2=C(C(=O)CCC2)C1c1ccc(F)cc1 (stereo not given),1.08 (inactive)
9,CCOc1ccc2nc(NC(=O)CSc3nc4c(c(=O)n(C)c(=O)n4C)n3CC)sc2c1,1.12 (inactive)
10,COc1ccc2oc(=O)c(C(=O)N3CCCc4ccccc43)cc2c1,1.09 (inactive)
11,CC(C)OC(=O)C(C#N)c1nc2ccccc2nc1N1CCN(Cc2ccccc2)CC1 (stereo not given),1.82 (inactive)
12,CCCc1nc(-c2ccccc2O)n(-c2ccccc2)n1,1.12 (inactive)
13,CCOC(=O)c1ccc(CS(=O)c2ccc(Cl)cc2)o1 (stereo not given),1.02 (inactive)
14,CN(C)Cc1c(O)ccc2occ(C(O)c3ccccc3)c12 (stereo not given),1.03 (inactive)
15,COc1ccc(OC)c(CN2C(=O)CCC2(C)C(=O)NC2CCCCCC2)c1 (stereo not given),1.09 (inactive)
16,CC1(C)Cc2cccc(OCC(=O)Nc3nccs3)c2O1,1.08 (inactive)
17,CCOC(=O)C1=C(C)N=c2s/c(=C\C(=O)OC)c(=O)n2C1c1ccc(OC)cc1 (stereo not given),1.08 (inactive)
18,CCc1nnc(NC(=O)CSc2nnc(COc3ccc(C#N)cc3)n2-c2ccccc2)s1,1.27 (inactive)
19,CC1(C)C(=O)Nc2ccccc2N1C(=O)COC(=O)Cn1cnc2ccccc2c1=O,1.03 (inactive)
20,CN(C)CCCNc1c2c(c(C#N)c3nc4ccccc4n13)CCC2,2.1 (active)
21,CCOc1ccc2cc(C#N)c(SCC(=O)OC)nc2c1,1.95 (inactive)
